In PubChem BioAssay AID1159580 (chemical genetic matrix, 2015):
“And” between values parts separate entries of the source, which are not always exact repeats. Equal values may be shown once. The campaign covered roughly 5,500 compounds. About 2,000 (36%) were called active. Roughly 18% stayed inconclusive and do not appear here. No stated cut-off is given here; in the data, active means normalized growth mostly below about 0.91 (no sharp cut-off); inconclusive means no clear call, values can overlap the other calls; inactive means mostly above about 0.92. The list shows a part of the results.

Test: chemical genetic growth profiling, strain panel (AID 1159580);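 further: tested at 20 µM; growth read once vehicle control cultures reached saturation at 30 °C; 1 = growth at the plate median or of vehicle wells; lower values mean less growth of the strain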
Conditions: S. cerevisiae deletion strains, growth OD

Measured: normalized growth

CC1(C)O[C@@H]2CC3C4C[C@H](F)C5=CC(=O)C=C[C@]5(C)[C@@]4(F)[C@@H](O)C[C@]3(C)[C@]2(C(=O)CO)O1 (stereo partly specified)
inactive: locus YAL013W, strain DEP1, active compounds read low 1 | locus YAL021C, strain ccr4, active compounds read low 1.01 | locus YAL026C, strain drs2, active compounds read low 1 | locus YAL030W, strain snc1, active compounds read low 1.01 | locus YBL061C, strain skt5, active compounds read low 1.01 | locus YBR009C, strain hhf1, active compounds read low 1.01 | locus YBR021W, strain FUR4, active compounds read low 0.995 | locus YBR023C, strain chs3, active compounds read low 1.03 | locus YBR171W, strain sec66, active compounds read low 1.02 | locus YBR229C, strain ROT2, active compounds read low 0.999 | locus YBR231C, strain swc5, active compounds read low 1.01 | locus YBR279W, strain paf1, active compounds read low 1.05 | locus YCL011C, strain gbp2, active compounds read low 1.03 | locus YCL016C, strain dcc1, active compounds read low 1.02 | locus YCL029C, strain bik1, active compounds read low 1.01 | locus YCL061C, strain MRC1, active compounds read low 1.03 | locus YCL069W, strain vba3, active compounds read low 1.02 | locus YCR088W, strain abp1, active compounds read low 1.01 | locus YDL005C, strain med2, active compounds read low 1.02 | locus YDL035C, strain GPR1, active compounds read low 0.982 | locus YDL040C, strain nat1, active compounds read low 1.01 | locus YDL074C, strain BRE1, active compounds read low 1 | locus YDL101C, strain DUN1, active compounds read low 1.01 | locus YDL185W, strain tfp1, active compounds read low 1.01 | locus YDL192W, strain arf1, active compounds read low 1.01 | locus YDR001C, strain nth1, active compounds read low 1.02 | locus YDR069C, strain doa4, active compounds read low 1 | locus YDR101C, strain arx1, active compounds read low 0.988 | locus YDR137W, strain rgp1, active compounds read low 1.02 | locus YDR159W, strain sac3, active compounds read low 0.973 | locus YDR162C, strain NBP2, active compounds read low 0.993 | locus YDR195W, strain ref2 1.01 | locus YDR297W, strain sur2, active compounds read low 1.01 | locus YDR318W, strain mcm21, active compounds read low 1.02 | locus YDR334W, strain swr1, active compounds read low 1.01 | locus YDR335W, strain msn5, active compounds read low 1.02 | locus YDR388W, active compounds read low 1.01 | locus YDR392W, strain spt3, active compounds read low 0.975 | locus YDR502C, strain sam2, active compounds read low 1.01 | locus YEL003W, strain gim4, active compounds read low 1 | locus YEL037C, strain rad23, active compounds read low 1.01 | locus YEL061C, strain CIN8 (second series), active compounds read low 1.02 | locus YEL061C, strain CIN8, active compounds read low 0.992 | locus YER015W, strain faa2, active compounds read low 1.01 | locus YER016W, strain bim1, active compounds read low 1.01 | locus YER110C, active compounds read low 1.02 | locus YER111C, strain swi4, active compounds read low 1.01 | locus YER155C, strain BEM2 (second series), active compounds read low 1.02 | locus YER155C, strain BEM2, active compounds read low 0.997 | locus YER167W, strain BCK2, active compounds read low 1 | locus YFR010W, strain ubp6, active compounds read low 1.01 | locus YGL078C, strain dbp3, active compounds read low 1.02 | locus YGL086W, strain mad1, active compounds read low 0.992 | locus YGL167C, strain pmr1, active compounds read low 1.01 | locus YGL173C, strain kem1, active compounds read low 1.01 | locus YGL227W, strain vid30, active compounds read low 1.02 | locus YGL240W, strain doc1, active compounds read low 0.997 | locus YGL248W, strain PDE1, active compounds read low 1.01 | locus YGL253W, strain hxk2, active compounds read low 1.01 | locus YGR078C, strain PAC10, active compounds read low 0.994 | locus YGR135W, strain pre9, active compounds read low 1.07 | locus YGR252W, strain gcn5, active compounds read low 1.07 | locus YHR013C, strain ard1, active compounds read low 1.05 | locus YHR027C, strain rpn1, active compounds read low 1.01 | locus YHR030C, strain SLT2, active compounds read low 0.99 and 0.972 | locus YHR079C, strain IRE1 (second series), active compounds read low 1.01 | locus YHR079C, strain IRE1, active compounds read low 0.969 | locus YHR094C, strain hxt1, active compounds read low 1.02 | locus YHR129C, strain ARP1, active compounds read low 0.997 | locus YHR142W, strain chs7, active compounds read low 1.03 | locus YHR200W, strain rpn10, active compounds read low 1.02 | locus YIL066C, strain RNR3, active compounds read low 0.993 | locus YIL073C, strain SPO22, active compounds read low 1.02 | locus YIL125W, strain kgd1, active compounds read low 1.01 | locus YIR030C, strain dcg1, active compounds read low 1.02 | locus YJL092W, strain hpr5, active compounds read low 1.02 | locus YJL095W, strain BCK1 (second series), active compounds read low 1.02 | locus YJL095W, strain BCK1, active compounds read low 1.01 and 0.978 | locus YJL115W, strain asf1, active compounds read low 1.01 | locus YJL129C, strain trk1, active compounds read low 1.02 | locus YJL134W, strain LCB3, active compounds read low 1 | locus YJL154C, strain vps35, active compounds read low 1.01 | locus YJL164C, strain tpk1, active compounds read low 1.01 | locus YJL166W, strain qcr8, active compounds read low 1.03 | locus YJL168C, strain set2, active compounds read low 1.02 | locus YJL187C, strain SWE1 (second series), active compounds read low 0.999 | locus YJL187C, strain SWE1, active compounds read low 1.01 | locus YJR043C, strain POL32, active compounds read low 0.988 | locus YJR066W, strain TOR1, active compounds read low 0.952 | locus YJR075W, strain HOC1, active compounds read low 0.994 | locus YKL009W, strain mrt4, active compounds read low 0.996 | locus YKL068W, active compounds read low 1.01 | locus YKL085W, strain MDH1 (second series), active compounds read low 1.01 | locus YKL085W, strain MDH1, active compounds read low 1.01 | locus YKL160W, strain elf1, active compounds read low 1.03 | locus YKL190W, strain CNB1, active compounds read low 0.994 | locus YKR001C, strain vps1, active compounds read low 1 | locus YKR026C, strain gcn3, active compounds read low 1.01 | locus YKR091W, strain srl3, active compounds read low 1.01 | locus YLL001W, strain dnm1, active compounds read low 1.01 | locus YLL026W, active compounds read low 1.01 | locus YLL041C, strain sdh2, active compounds read low 1.01 | locus YLR027C, strain aat2, active compounds read low 1.01 | locus YLR039C, strain RIC1, active compounds read low 1.05 | locus YLR058C, strain SHM2, active compounds read low 1.01 | locus YLR102C, strain apc9, active compounds read low 1.02 | locus YLR113W, strain HOG1, active compounds read low 0.994 | locus YLR221C, strain rsa3, active compounds read low 1.02 | locus YLR258W, strain gsy2, active compounds read low 1.01 | locus YLR262C, strain YPT6 (second series), active compounds read low 1.04 | locus YLR262C, strain YPT6, active compounds read low 0.968 | locus YLR268W, strain sec22, active compounds read low 1.01 | locus YLR320W, strain mms22, active compounds read low 1.04 | locus YLR330W, strain CHS5, active compounds read low 1 | locus YLR342W, strain FKS1 (second series), active compounds read low 1.01 | locus YLR342W, strain FKS1, active compounds read low 1.02 | locus YLR357W, strain rsc2, active compounds read low 1.01 | locus YLR370C, strain arc18, active compounds read low 1.01 | locus YLR371W, strain rom2, active compounds read low 1.01 | locus YLR384C, strain iki3, active compounds read low 1.02 | locus YLR418C, strain cdc73, active compounds read low 1.03 | locus YML016C, strain PPZ1, active compounds read low 0.998 | locus YML032C, strain rad52, active compounds read low 1.01 | locus YML120C, strain ndi1, active compounds read low 1.03 | locus YML124C, strain tub3, active compounds read low 1.01 | locus YMR058W, strain fet3, active compounds read low 1.01 | locus YMR078C, strain ctf18, active compounds read low 1.01 | locus YMR125W, strain sto1, active compounds read low 1.03 | locus YMR129W, active compounds read low 1.01 | locus YMR205C, strain PFK2, active compounds read low 1.01 | locus YMR223W, strain ubp8, active compounds read low 1.04 | locus YMR231W, strain pep5, active compounds read low 1.01 | locus YMR307W, strain GAS1, active compounds read low 0.967 | locus YNL067W, strain RPL9B, active compounds read low 0.993 | locus YNL071W, strain lat1, active compounds read low 1.02 | locus YNL128W, strain TEP1, active compounds read low 1.01 | locus YNL183C, strain NPR1, active compounds read low 0.975 | locus YNL209W, strain ssb2, active compounds read low 1.02 | locus YNL233W, strain BNI4, active compounds read low 1 | locus YNL248C, strain rpa49, active compounds read low 1.01 | locus YNL250W, strain rad50, active compounds read low 1.05 | locus YNL271C, strain bni1, active compounds read low 1.02 | locus YNL298W, strain CLA4, active compounds read low 1.01 | locus YNL307C, strain MCK1, active compounds read low 1.03 | locus YNL322C, strain KRE1 (second series), active compounds read low 1.03 | locus YNR049C, strain mso1, active compounds read low 1 | locus YNR052C, strain pop2, active compounds read low 1.01 | locus YOL012C, strain htz1 0.765 | locus YOL147C, strain pex11, active compounds read low 1.02 | locus YOR001W, strain rrp6, active compounds read low 0.98 | locus YOR061W, strain CKA2, active compounds read low 1.01 | locus YOR069W, strain VPS5, active compounds read low 1 | locus YOR070C, strain gyp1, active compounds read low 1.03 | locus YOR080W, strain dia2, active compounds read low 1.02 | locus YOR083W, strain WHI5, active compounds read low 1.04 | locus YOR106W, strain vam3, active compounds read low 1.04 | locus YOR136W, strain idh2, active compounds read low 1.01 | locus YOR144C, strain elg1, active compounds read low 1.01 | locus YOR184W, strain ser1, active compounds read low 1.02 | locus YOR231W, strain MKK1, active compounds read low 0.986 | locus YOR265W, strain rbl2, active compounds read low 1.01 | locus YOR270C, strain vph1, active compounds read low 1.04 | locus YOR290C, strain snf2, active compounds read low 0.985 | locus YOR316C, strain cot1, active compounds read low 1.01 | locus YPL051W, strain arl3, active compounds read low 1.01 | locus YPL055C, strain LGE1, active compounds read low 0.996 | locus YPL078C, strain atp4, active compounds read low 1.02 | locus YPL106C, strain sse1, active compounds read low 1.01 | locus YPL240C, strain hsp82, active compounds read low 1.01 | locus YPL241C, strain CIN2, active compounds read low 1 | locus YPL256C, strain CLN2, active compounds read low 0.987 | locus YPR119W, strain clb2, active compounds read low 1.02 | locus YPR141C, strain kar3, active compounds read low 1.01 | locus YPR163C, strain tif3, active compounds read low 1.02 | locus YPR167C, strain met16, active compounds read low 1.01 | strain wtn01, active compounds read low 1.01
